High-throughput results: PubChem BioAssay, Sanford-Burnham Center for Chemical Genomics
Hits are enriched below; roughly 28% of the tested compounds scored in any of these assays.
CYP2C19 activ: activators of human cytochrome P450 2C19; P33261; recombinant CYP2C19, luciferin-H EGE luminescence; stronger effect = higher value; 0 = fully inhibited enzyme, 1 = untreated enzyme; activation factor at 5 µM; 96,000 tested, under 10 active;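 active = activation factor of at least 2 at 5 µM in the primary screen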;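 also: 0 = wells with 2.5 mM tranylcypromine and 1 = vehicle-only wells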
CYP2C19 inh: inhibitors of human CYP2C19; CYP2C19 Supersomes, luciferin-H EGE luminescence, 30 min; inhibition, % at 5 µM; 96,000 tested, 21% active;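 active = CYP2C19 inhibition above a set limit at 5 µM in the primary screen, cut at about 50% in these data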;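 also: plate controls were negative control wells for no effect and 2.5 mM tranylcypromine positive control for full effect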
PTK2B oligo ant: blocks oligomerization of human Pyk2 in cells; Q293 cells, Pyk2 FERM NanoBiT luminescence; stronger effect = lower value; z-score (the deposit names both 25 µM and 10 µM); 99,000 tested, 0.83% active; AID 1347419;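 active = Z-score of -3 or lower, scaled per plate to the spread of control and sample wells; inactive = z-score above -3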;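 also: negative z-score means lost luminescence so less FERM oligomerization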
CYP2C9 activ: increases human cytochrome P450 2C9 activity | P11712 | recombinant CYP2C9, luciferin-H conversion, luminescence; stronger effect = higher value; factor 1 = untreated enzyme, 0 = blocked | activation factor at 5 µM | 96,000 tested, 1.4% active | AID 1024;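 active = activation factor of 2 or more for CYP2C9 at a 5 µM dose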;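 also: 0 = sulfaphenazole-blocked wells and 1 = vehicle-only wells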
Target sequence (P11712 whole entry, looked up): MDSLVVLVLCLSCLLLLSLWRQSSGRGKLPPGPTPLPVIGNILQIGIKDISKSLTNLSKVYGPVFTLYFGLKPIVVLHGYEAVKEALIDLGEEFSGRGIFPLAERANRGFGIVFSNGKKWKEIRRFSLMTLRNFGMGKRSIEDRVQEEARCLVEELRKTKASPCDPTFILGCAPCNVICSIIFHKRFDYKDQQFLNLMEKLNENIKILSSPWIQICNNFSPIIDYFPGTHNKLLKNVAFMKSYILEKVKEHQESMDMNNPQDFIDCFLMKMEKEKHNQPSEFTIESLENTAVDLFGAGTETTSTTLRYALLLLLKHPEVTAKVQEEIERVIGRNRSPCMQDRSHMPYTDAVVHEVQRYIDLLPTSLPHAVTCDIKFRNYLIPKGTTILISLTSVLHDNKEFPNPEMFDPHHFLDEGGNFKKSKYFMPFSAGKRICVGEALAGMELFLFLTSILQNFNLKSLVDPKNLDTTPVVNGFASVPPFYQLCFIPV
CYP2C9 inh: human CYP2C9 inhibition; CYP2C9 Supersomes, luciferin-H conversion, luminescence; 96,000 tested, 20% active; inhibition, % at 5 µM;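 active = blocking of liver enzyme CYP2C9 beyond about 50% at 5 µM, limit read from the data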
* hit, by the source's call; . = no result given.

SMILES	CYP2C19 activ	CYP2C19 inh	PTK2B oligo ant	CYP2C9 activ	CYP2C9 inh
O=C(c1ccccc1)N1CCCc2ccccc21	.	.	-0.03	.	.
CCOC(=O)N1CCN(CCC(=O)Nc2ccc(OC(F)(F)F)cc2)CC1	.	.	2.47	.	.
Cc1ccccc1NC(=O)CNc1ccccc1C(=O)NCc1ccco1	0.3	68.1*	-0.47	0.8	24.4
COc1ccc(CN(Cc2cccnc2)S(=O)(=O)c2ccc(-n3cnnn3)c(C)c2)cc1OC	0.2	80.5*	-0.05	0.1	94.4*
CN(C(=O)CSc1nc(-c2ccccc2)cs1)C1CCS(=O)(=O)C1 (stereo not drawn)	0.4	60.0*	0.12	4*	-303.5
Oc1ccccc1NCC(O)Cn1ccc2ccccc21 (stereo not drawn)	0.6	37.2	1.01	0.7	27.8
CCn1c(N)c(C(=O)N2CCOCC2)sc1=S	0.9	7.7	-0.51	0.9	11.4
CN(C)c1nc(OCCOC(=O)Nc2ccc(Cl)cc2Cl)nc(N(C)C)n1	0	97.7*	0.37	0.5	52.6*
Cc1ccc(S(=O)(=O)N2CCN(C(=O)CSC3CCCC3)CC2)c(C)c1	0.2	76.4*	-0.96	1.4	-38.6
COC(=O)c1[nH]c2ccccc2c1NS(=O)(=O)c1ccc(F)c(C)c1	0.1	93.3*	-0.98	0.5	48.5
C=CCn1c(N)c(C(=O)N2CCOCC2)sc1=S	0.5	45.7	-0.37	0.3	70.1*
O=C(c1cccs1)N1CCC(c2ccccc2)C1 (stereo not drawn)	0	97.9*	-0.5	0.2	80.7*
CCSc1nnc([C@H](Cc2ccccc2)NC(=O)OC(C)(C)C)o1	0.8	20.7	-0.46	0.7	28.7
CCOC(=O)NC(Nc1ccc(S(N)(=O)=O)cc1)(C(=O)OCC)C(F)(F)F (stereo not drawn)	0.9	8.0	-0.24	1	-1.2
COc1ccc(NC(=O)CSc2nnc(-c3ccncc3)n2CC2CCCO2)c(OC)c1 (stereo not drawn)	0.4	60.2*	0.33	0.7	28.4
CCC(CC)C1C(C#N)=C(N)Oc2n[nH]c(-c3ccccc3)c21 (stereo not drawn)	0.4	57.0*	-0.22	1.2	-22.2
Cn1nccc1C(=O)c1ccc(Cl)cc1	0.4	58.1*	0.66	0.8	22.7
CCN1CCN(c2nc3c(c(=O)n(C)c(=O)n3C)n2CCSc2nccc(C)n2)CC1	1	-1.9	0.84	0.9	7.9
CC1CCN(C(=O)CCCOc2cc(=O)n(C)c3ccccc23)CC1	0.5	50.3*	-0.79	1.3	-27.2
CCC1(C)Cc2ccccc2/C(=C/C(=O)N2CCCCC2)N1 (stereo not drawn)	0.8	21.1	-0.8	0.7	25.2
CCNC(=S)NNC(=O)c1cccc(Br)c1	0.8	18.2	0.36	1	1.2
CCCn1nnc(NC(=O)c2ccc(F)cc2)n1	0.7	25.9	-0.28	0.8	20.0
CCOC(=O)COc1c(Br)cc(/C=C2\SC(=O)N(CC(=O)N3CCCC3)C2=O)cc1OC	0.8	18.8	1.57	0.6	42.8
O=C(COC(=O)c1ccc(=O)n(Cc2ccccc2)n1)Nc1ccc2c(c1)OCCO2	0.8	16.6	-0.17	0.8	16.1
CCC1(c2ccccc2)NC(=O)N(CC(=O)Nc2cccc(C#N)c2)C1=O (stereo not drawn)	0.3	70.9*	0.51	0.5	46.4
SMILES	CYP2C19 activ	CYP2C19 inh	PTK2B oligo ant	CYP2C9 activ	CYP2C9 inh
COc1ccc(NC(=S)NC(NC(=O)c2ccccc2Cl)C(Cl)(Cl)Cl)c([N+](=O)[O-])c1 (stereo not drawn)	0.8	24.5	-1.12	0.3	74.0*
O=C(O)COc1ccc(-c2nnn(CC(=O)O)n2)cc1	1.1	-8.0	0.97	1	-0.2
COCCCN1C(=O)c2ccc(C(=O)O)cc2C1=O	1.1	-8.9	0.83	1	-1.5
CC(C)(C)OC(=O)N[C@@H](Cc1ccccc1)c1nnc(SCC(=O)O)o1	1	3.1	-0.24	0.4	56.4*
Cc1ccc(C(=O)CSc2nc3ccccc3c(=O)[nH]2)cc1	0.6	43.4	-0.15	0.3	74.6*
CC(=O)N(CCC(Cc1ccccc1)c1ccc2c(c1)OCO2)Cc1ccccc1F (stereo not drawn)	0.1	87.7*	-1.36	0	95.9*
O=C(Nc1ccccn1)NC(C(F)(F)F)C(F)(F)F	1	3.5	0.07	1.1	-7.2
O=c1c2c(nc3n1CCCCC3)sc1c(O)c(Br)ccc12	1	-4.6	-1.49	0.8	16.0
CCOC(=O)N1CCN(C(=O)c2cnn(-c3ccccc3)c2NC(=O)c2ccccc2F)CC1	1.1	-9.7	0.28	1.2	-24.0
Cc1cccc(C)c1N1C(=O)C2ON(c3ccccc3)C(c3ccncc3)C2C1=O (stereo not drawn)	0	100.0*	-0.35	0	100.0*
CCC(=O)N1CCN(c2ccc(NC(=O)c3cccs3)cc2)CC1	1.1	-11.6	-0.26	1	4.5
COc1ccc(C(=O)Nc2ccccc2C(=O)NC(C)C)cc1OC	0.9	5.1	0	0.6	36.2
O=C(N/N=C/c1ccccn1)c1cc(-c2ccc(Cl)cc2)nc2ccccc12	.	.	-2.18	.	.
CCS(=O)CCSc1nc2ccccc2s1 (stereo not drawn)	0.8	15.0	-0.5	1.4	-36.8
CN(C)C(=O)Cn1c(SCC(=O)NCc2ccc3c(c2)OCO3)nc2ccccc21	.	.	1.32	.	.
COc1ccc(OC)c(NS(=O)(=O)c2ccc(N3CCCC3=O)cc2)c1	0.1	95.0*	2.5	0.8	19.0
O=C(NC1CCN(C(=S)NCc2ccco2)CC1)C12CC3CC(CC(C3)C1)C2	0.3	67.0*	1.84	0.7	30.4
CSc1nsc(SCc2ccc(F)cc2)n1	0.2	79.4*	-0.12	0.9	8.6
COC(=O)NCc1ccc(Cl)c(Cl)c1	0.4	64.3*	0.03	1	3.1
CCOC(=O)CN(C(=O)CSc1nnc2c(n1)[nH]c1ccccc12)c1ccccc1	0.2	81.4*	-2.7	0.6	44.9
COc1cccc(C(=O)N(Cc2ccccc2)Cc2cc3cc4c(cc3[nH]c2=O)OCCO4)c1	1	-3.6	-3.3*	0.9	12.3
CCN(CC(=O)Nc1ccc2c(c1)OCCO2)c1nc(-c2cccnc2)nc2ccccc12	0.3	65.8*	-0.79	0.4	56.4*
Cc1ccccc1-n1nc2c(c1NC(=O)c1c(-c3ccccc3Cl)noc1C)CS(=O)(=O)C2	1	-2.3	0.74	0.9	5.3
COCCSc1nnc(NS(=O)(=O)Cc2ccccc2)s1	0.9	5.6	-0.14	0.3	68.5*
COC(=O)c1cc(=O)nc2sc(-c3ccc(F)cc3)nn12	1.1	-9.2	1.16	1	0.2
Cc1ccc(-c2nn(-c3ccccc3)cc2/C=C(\C#N)c2cccc(C#N)c2)o1	0.7	28.0	-0.51	0.4	63.9*
Cc1ccc(-n2c(SCC(=O)N3CCOCC3)nnc2-c2ccncc2)cc1	0.3	72.2*	0.22	0.9	12.4
